Screening data as filed in PubChem BioAssay.
Sampled rows, rich in hits. Any-hit rate of the full collection: about 2.4%.
CHT allo act – human CHT allosteric activation; CHT-expressing cells, membrane potential dye, choline EC20; hits give high values; LV-AA mutant CHT in HEK293 cells; B-score at 10 µM; 310,000 compounds, 0.49% hits;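 active means initial fluorescence not abnormally high and integrated response B-score, plate-corrected, over 3 SD above library mean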
Target sequence (Q9GZV3 whole entry, looked up): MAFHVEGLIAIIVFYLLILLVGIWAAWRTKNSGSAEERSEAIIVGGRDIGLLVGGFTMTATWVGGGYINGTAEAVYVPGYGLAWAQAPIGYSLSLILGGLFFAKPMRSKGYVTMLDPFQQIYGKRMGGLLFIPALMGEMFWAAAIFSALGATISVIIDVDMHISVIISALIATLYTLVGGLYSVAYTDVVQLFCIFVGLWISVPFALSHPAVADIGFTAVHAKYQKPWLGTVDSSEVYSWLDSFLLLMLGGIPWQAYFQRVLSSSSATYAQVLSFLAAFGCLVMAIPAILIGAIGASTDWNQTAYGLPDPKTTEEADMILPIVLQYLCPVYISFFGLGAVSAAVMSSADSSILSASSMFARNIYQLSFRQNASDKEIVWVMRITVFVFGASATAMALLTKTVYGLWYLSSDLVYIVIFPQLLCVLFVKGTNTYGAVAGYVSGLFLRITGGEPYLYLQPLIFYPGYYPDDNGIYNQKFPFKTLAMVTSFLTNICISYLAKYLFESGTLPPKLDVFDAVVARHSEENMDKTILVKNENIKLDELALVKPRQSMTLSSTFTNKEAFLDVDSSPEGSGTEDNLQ
CHT block – human CHT choline transport inhibition; B-score at 10 µM; 310,000 compounds, 0.86% hits; Q9GZV3; CHT-expressing cells, membrane potential dye, choline response; hits give low values;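 active means B-score over 3 SD under the library average, and starting fluorescence ratio not unusually high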;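 further: choline stimulus applied at its EC90 after an EC20 pre-addition; B-score computed on integrated fluorescence ratio after choline addition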
ANO1 block – blocks the mouse calcium-activated chloride channel TMEM16A | Q8BHY3 | HEK293 TMEM16A/YFP iodide influx fluorescence, ionomycin | normalized B-score (activity score, 25-100; higher = stronger inhibition) at 10 µM | 310,000 compounds, 1.2% hits;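 active means ratio plate-corrected score three or more library SD toward inhibition, starting fluorescence score within five deviations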;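 further: score derived from kinetic fluorescence span divided by baseline fluorescence per well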
ANO1 activ – activates or potentiates the mouse TMEM16A chloride channel; Q8BHY3; HEK293 TMEM16A/YFP-H148Q/I152L, iodide quench fluorescence; hits give low values; B-score at 10 µM; 340,000 compounds, 0.3% hits; AID 623877;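 active means fluorescence-ratio B-score plate-corrected deviation score at least 3 library SD below zero, with starting fluorescence score within 5 deviations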;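 further: channel opened by trigger with iodide after compound preincubation; score built on the fluorescence ratio of max minus min over baseline; more negative score means more quench and so TMEM16A activation or potentiation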
CHT activ conf – confirmation of human choline transporter (CHT) activators | 2,500 compounds, 91% hits | CHT-expressing cells, membrane potential dye fluorescence (FDSS); % of choline EC20–EC90 response window; HEK293 expressing CHT LV-AA mutant; choline added at its EC20 | shares compounds with CHT allo act | AID 504833 | activation, % at 10 µM;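 active means primary screen active, with duplicate mean activation above negative control mean plus 3 SD, cut at about 11% in these data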
HEK293 MP dye – CHT activator counter-screen hit in parental HEK293 cells; membrane potential dye fluorescence (FDSS); measured after EC20 choline addition; AID 623908; shares compounds with CHT allo act; 2,500 compounds, 62% hits; ratio readout change at 10 µM, hits read low;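 active means duplicate-averaged ratio beyond 3 SD from buffer wells, up or down, though filed actives are nearly all decreases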
* marks the source's active call; other numbers are inactive results; i = inactive; . = no result shown; ! = not confirmed by another sample.

SMILES	CHT allo act	CHT block	ANO1 block	ANO1 activ	CHT activ conf	HEK293 MP dye
COc1ccc(C(=O)Nc2ccc(Cc3ccncc3)cc2)cc1Br	i	i	i	i	.	.
COC(=O)CCC(=O)Nc1ccc(S(=O)(=O)Nc2cc(OC)nc(OC)n2)cc1	i	i	i	i	.	.
CCCCn1c(N2CCC(Cc3ccccc3)CC2)nc2c1c(=O)[nH]c(=O)n2C	i	i	i	i	19*	i
COC(=O)N1CCN(c2ccc(C(C)=O)cc2)CC1	i	i	i	i	.	.
CCSc1ccc2c(c1)N(CCCN1CCN(C)CC1)c1ccccc1S2	i	i	i	i	.	.
CC(Sc1nnc(-c2ccc(Cl)cc2Cl)n1Cc1ccccc1)C(=O)Nc1nccs1 (configuration not stated)	7.1*	i	i	i	35*	i
Cn1ncc2c1ncn1nc(CCc3ccccc3)nc21	i	i	i	i	.	.
COCc1cc(C)nc2sc(C(=O)Nc3ccccc3Br)c(N)c12	i	i	i	i	.	.
CCn1c(C)[n+](Cc2ccccc2)c2ccc(C(=O)OC)cc21	10*	i	i	i	27*	-67*
O=C(/C=C/c1ccc2c(c1)OCO2)NCCCN1CCOCC1	i	i	i	i	.	.
O=C(CNC(=O)N1CC(=O)Nc2ccccc21)NCc1ccc(Cl)cc1	i	i	i	i	.	.
Cc1ccc(N2N=C(c3ccc(Br)cc3)CCC2=O)cc1	i	i	i	i	.	.
COc1ccc(-c2nc3cnccn3c2Nc2ccc(C)cc2)cc1	i	i	i	i	36*	-28*
CN(CCC#N)C(=O)COC(=O)[C@H](Cc1ccccc1)N1C(=O)c2ccccc2C1=O	i	i	i	i	.	.
Cc1cc(N2CCCCC2)nc(N2CCOCC2)n1	i	i	i	i	.	.
Cc1ccc2nc3ccc(N4CCCC4)nn3c(=O)c2c1	i	i	i	i	44*	-46*
Cc1ccccc1OCC(O)CNC1CCC(NCC(O)COc2ccccc2C)CC1 (configuration not stated)	i	i	i	i	21*	i
COC(=O)C[N+](C)(C)C/C=C\c1ccccc1	i	i	i	i	.	.
CCN1CCN(S(=O)(=O)c2cc(OCC(=O)NC3CCCCC3)c(C)cc2Cl)CC1	i	i	i	i	.	.
CCC1=NN(C(=O)C(=O)Nc2ccc(Br)cc2)C(O)(C(F)(F)F)C1 (configuration not stated)	i	i	i	i	.	.
Cc1sc2nc(CN3CCCC3)nc(Cl)c2c1C	i	i	i	i	52*	i
CCOC(=O)C1CCN(c2cc(C)nc3ccc(OC)cc23)CC1	7.8*	i	i	i	42*	-72*
CCc1nnc(NS(=O)(=O)c2ccc(NC(=O)OC)cc2)s1	i	i	i	i	.	.
CC1=NN(c2ccccc2)C(=O)C1(C)C	i	i	i	i	.	.
CCC1=NN(C(=O)c2ccccc2Br)C(O)(c2ccc(Br)cc2)C1 (configuration not stated)	i	i	i	i	.	.
SMILES	CHT allo act	CHT block	ANO1 block	ANO1 activ	CHT activ conf	HEK293 MP dye
Cc1ccc(NC(=O)CN(C)C(=O)Cn2ccsc2=N)cc1	i	i	i	i	.	.
COc1ccc(CCNC(=O)C(=O)NCC2OCCCN2S(=O)(=O)c2cc(C)ccc2C)cc1 (configuration not stated)	i	i	i	i	.	.
CCN(CC)S(=O)(=O)c1ccc(Cl)c(C(=O)OCC(=O)c2c(N)n(C)c(=O)n(C)c2=O)c1	i	i	i	i	.	.
O=C(c1cc(F)ccc1F)C1CCCN(Cc2cccn2-c2ccccn2)C1 (configuration not stated)	13*	i	i	i	42*	i
COc1cc(/C=N/Nc2nncc3ccccc23)cc(OC)c1OC	7.6*	i	i	i	40*	-48*
CCC(C)(C)C(=O)Nc1ccc(OC)cc1[N+](=O)[O-]	i	i	i	i	.	.
COCCNC(=O)c1c(N)n(/N=C/c2cccs2)c2nc3ccccc3nc12	i	i	i	i	28*	i
Cc1cc(N2CCOCC2)nc(N2CCOCC2)n1	i	i	i	i	76*	-40*
CCN(Cc1ccncc1)C(=O)c1cc(COc2ccc(F)cc2F)on1	i	i	i	i	.	.
Cc1c(C)c(C)c(/C=[N+](/C)[O-])c(C)c1C	i	i	i	i	.	.
O=C(Nc1ccn(Cc2ccccc2)n1)c1ccc2c(c1)OCO2	i	i	i	i	.	.
COc1ccc(S(=O)(=O)N2CCCCC2)cc1NC(=O)CCNC(=O)c1ccccc1Cl	.	.	.	i	.	.
COCCSc1nnc(NC(=O)COC)s1	i	i	i	i	.	.
Cc1cc(NCCCN2CCOCC2)n2c(nc3ccccc32)c1C#N	6.3*	i	i	i	55*	-91*
CCCN1C2=NCCN2c2cc(C)c(C)cc21	8.3*	i	i	i	42*	-46*
CCN1CCN(C(=O)c2cc(-c3cccnc3)nc3ccc(Br)cc23)CC1	6.6*	i	i	i	54*	-44*
Cc1cc(C(=O)CSc2n[nH]c(N)n2)c(C)n1-c1ccccc1	i	i	i	i	.	.
CCC(=O)c1ccc(OCC(O)CN2CCc3ccccc3C2)cc1 (configuration not stated)	i	i	i	i	.	.
COc1ccc(C2=NNC(c3cccnc3)=Nc3ccccc32)cc1	i	i	i	i	.	.
CN(C)c1nc(N)c(C(=O)N=C(N)N)nc1Cl	8.7*	i	i	i	56*	-39*
CCOC(=O)c1cnc2c(C(F)(F)F)cccc2c1NCCCN1CCOCC1	i	i	i	i	43*	-67*
COCC(=O)N(C)c1nnc(-c2cnc(C)cn2)s1	6.4*	i	i	i	59*	-55*
